Sampled rows, rich in hits. Any-hit rate of the full collection: about 4.8%.
hcDAF12 agonist: activators of H. contortus DAF-12 nuclear receptor; HEK293 hcDAF-12 lit1-tk-luc reporter, luminescence; 0% DMSO, 100% Δ7-dafachronic acid; hit rate 1.4% among 370,000; AID 652067; activation, % at 6.8 µM;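 active = activation above the mean of all tested compounds plus 3 SD, cut at about 5.5% in these data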;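 note: 100% = response to 3 µM Δ7-dafachronic acid high control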
hgDAF-12 ag: activates the H. glycines DAF-12 receptor ligand-binding domain; activation, % at 6.8 µM; HEK293 GAL4-hgDAF12 UAS-luciferase reporter, agonist luminescence; normalized to butyrate control; hit rate 1.8% among 370,000;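 active = activation above a cutoff set at the mean of all screened compounds plus 3 SD, cut at about 10% in these data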;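 note: 0% = DMSO wells and 100% = sodium butyrate wells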
ssDAF12 agonist: activates DAF-12 receptor from parasite S. stercoralis | AID 652126 | hit rate 1% among 370,000 | activation, % at 6.8 µM | HEK293 ssDAF-12/GRIP1 lit1-tk-luc reporter, luminescence; % of 3 µM dafachronic acid response;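 active = activation above the mean over all tested compounds plus 3 SD, cut at about 0.9% in these data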;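 note: 0% = DMSO-only wells and 100% = 3 µM delta7-dafachronic acid wells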
DAX1 inh-1: DAX1 (NR0B1) inhibition, primary screen. AID 652010. HEK293T StAR-luciferase reporter, SF-1/DAX-1 repression relief. inhibition, % at 6.8 µM. hit rate 1.1% among 370,000;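 active = inhibition above the mean over all tested compounds plus 3 SD, cut at about 3.6% in these data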;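 note: 0% = DAX-1 cells with DMSO and 100% = cells lacking DAX-1 with DMSO; higher inhibition means more luminescence from relief of DAX-1 repression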
SMARCA2 act: activators of SMARCA2 function; MG213 cells, MMTV-luciferase reporter, dexamethasone, overnight; activation, % at 9.1 µM; hit rate 1% among 370,000; AID 652017; in the data active = activation above about 7.8%;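 note: 0% = vehicle wells and 100% = reference activator wells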
DAX1 inh-2: inhibitors of human orphan nuclear receptor DAX1 (NR0B1); P51843; inhibition, % at 6.75 µM; HEK293 Gal4-DAX1 luciferase reporter, luminescence; hit rate 0.99% among 340,000;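 active = inhibition above the mean over all tested compounds plus 3 SD, cut at about 4.2% in these data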;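 note: 0% = DAX1-transfected cells with DMSO and 100% = empty-vector control cells with DMSO; inhibition shows as a rise in luminescence from relieved DAX1 repression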
Target sequence (P51843 207-470 limits assumed): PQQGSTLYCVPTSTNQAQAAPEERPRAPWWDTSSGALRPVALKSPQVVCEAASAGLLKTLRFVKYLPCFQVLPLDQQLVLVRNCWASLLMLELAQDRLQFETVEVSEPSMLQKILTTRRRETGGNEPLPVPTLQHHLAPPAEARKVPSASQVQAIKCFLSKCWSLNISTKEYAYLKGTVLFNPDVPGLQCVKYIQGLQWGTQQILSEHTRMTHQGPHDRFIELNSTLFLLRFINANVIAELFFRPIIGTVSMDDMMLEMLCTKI
SMARCA2 act conf: SMARCA2 activation, confirmation screen; shares compounds with SMARCA2 act; MG213 cells, MMTV-luciferase with dexamethasone, luminescence, overnight; MG213 cells expressing E1A, Rb sequestered; DMSO wells 0%, reference activator 100%; activation, % at 9.1 µM; hit rate 30% among 3,500;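 active = activation above its plate's cutoff, the mean activation of tested wells plus 3 SD, cut at about 7.9% in these data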
GAL4-VP16 Luc: counter-screen for SMARCA2 activators: GAL4-VP16 luciferase reporter activation. shares compounds with SMARCA2 act. HEK293 GAL4-VP16 pG5luc reporter, luciferase luminescence; scaled: DMSO wells 0%, SAHA wells 100%. activation, % at 9.1 µM. hit rate 41% among 3,500. AID 686939;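 active = activation above the solvent-only control well mean plus 3 SD, averaged across control plates, cut at about 5.2% in these data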
* hit, by the source's call; . = no result given.

SMILES	hcDAF12 agonist	hgDAF-12 ag	ssDAF12 agonist	DAX1 inh-1	SMARCA2 act	DAX1 inh-2	SMARCA2 act conf	GAL4-VP16 Luc
COc1ccc(Cl)cc1Nc1cc(C)nc2nc(C)nn12	-2.2	-2.3	-0.8	-0.1	-0.8	0.5	.	.
CCC(C)Nc1nc(C)nc2c1nnn2Cc1ccccc1 (stereo not given)	-2.5	-1.9	-0.8	0.6	8.0*	.	5.5	0.9
CCOc1ccccc1Nc1cc2n(c(=O)n1)CCc1cc(OC)c(OC)cc1-2	-4.0	-4.6	-1.7	-0.5	12.1*	-0.3	8.8*	7.8*
O=C(NCC1CCCO1)c1sc2cc(Cl)ccc2c1Cl (stereo not given)	2.0	7.3	-0.6	1.2	10.0*	-0.6	8.4*	9.4*
O=C(CNS(=O)(=O)c1ccccc1)OCC(=O)c1ccc(OC(=O)c2ccccc2)cc1	-2.1	-2.1	-0.5	0.3	8.7*	0.8	18.0*	2.2
O=C1c2ccccc2C(=O)c2c1ccc1c(=O)n(-c3ccccc3)[nH]c21	-1.5	-2.8	-0.8	-0.5	3.6	-1.5	.	.
O=C(COC(=O)c1cccc(NC(=O)c2ccco2)c1)c1ccc(Br)cc1	-0.9	3.4	-1.7	-0.3	8.1*	-0.7	9.5*	4.5
COc1ccccc1NC(=O)c1c[nH]c2ccccc12	3.5	5.0	0.2	0.8	10.0*	4.2	3.7	3.9
COc1ccc2noc3c2c1C(=O)c1ccccc1-3	0.2	-0.6	-1.9	0.1	15.5*	0.4	8.4*	1.8
COC(=O)c1cc2c(c3c4cc(OC)ccc4n(S(=O)(=O)c4ccc(OC)cc4)c13)C(=O)N(Cc1ccc(N(C)C)cc1)C2	-0.2	2.1	-0.9	-0.4	-1.6	.	.	.
COc1ccc(-c2cc(C(=O)N3CCN(C(c4ccccc4)c4ccccc4)CC3)no2)cc1OC	-1.0	3.5	-0.4	0.1	-4.8	1.8	.	.
N#Cc1cc([N+](=O)[O-])ccc1NC(=O)COC(=O)CCC1CCCCC1	4.5	2.2	0.2	-0.3	-1.3	.	.	.
O=C1C2C3C=CC(C4CC34)C2C(=O)N1/N=C/c1ccc([N+](=O)[O-])o1 (stereo not given)	-1.8	-1.9	-0.8	-0.6	9.3*	-0.2	10.4*	2.0
CC(C)(C)c1cnnn1-c1ccc(-c2csc(N)n2)cc1	-0.8	2.0	-1.1	0.7	1.2	-0.8	.	.
NC(=O)c1ccsc1NC(=O)c1ccc([N+](=O)[O-])o1	-0.1	-3.2	-1.1	-4.5	8.3*	-0.1	17.6*	4.6
O=C(O)C1CC=CCC1C(=O)N1CC=C(c2ccccc2)CC1 (stereo not given)	-4.0	-11.3	-2.3	-2.4	-6.2	-0.6	.	.
O=C(/C=C/c1ccco1)N1CCN(c2ncccn2)CC1	-0.2	5.5	-1.6	-0.3	8.8*	-0.2	5.8	6.5*
O=C(Nc1ncc(Cc2cccc(Cl)c2)s1)c1cccs1	2.0	7.4	-0.8	0.6	2.0	0.7	.	.
Cn1c(=O)c2c(ncn2CCO)n(C)c1=O	0.0	0.8	-1.3	0.0	-7.2	-0.8	.	.
COc1ccc(CCC(=O)Nc2ncc(C)s2)cc1OC	-0.7	2.7	-1.2	0.0	-1.9	1.6	.	.
COc1ccc(N/C=C(\C#N)S(=O)(=O)c2ccc(Cl)cc2)c(OC)c1	-1.6	-2.4	-1.2	-0.3	-2.7	-0.5	.	.
CC(/C=N/NC(=O)c1cccs1)=C\c1ccco1	2.3	12.3*	-1.2	3.0	9.2*	0.3	9.3*	11.6*
COC(=O)c1ccccc1NC(=O)c1c(Br)cnn1C	0.9	1.8	-1.1	-0.1	-1.9	0.7	.	.
Fc1ccc(N/N=C/c2ccncc2)c(F)c1	-0.7	3.8	-1.4	2.1	1.6	0.2	.	.
Cc1cc(C)cc(NC(=O)c2ccccc2CC[N+](=O)[O-])c1	-1.2	-0.9	-1.3	0.2	0.3	-1.2	.	.
